Experimental data: the supplement of paper PMC3342239
Counter-ions that a name gives are not always drawn.

Test system: Saccharomyces cerevisiae
Assay: fraction of cells in G1 phase (DNA content, flow cytometry); higher = more cells with unreplicated DNA (G1 delay)
Settings: temperature: 30 C; YPD; JTY2953 pdr5 snq2 (sensitized); drug added to: cultures diluted from stationary phase; 6-7 h
Summary of the method: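 Yeast (S. cerevisiae) in YPD at 30°C was treated with library drugs, and cells were then fixed in ethanol, stained with SYTOX Green and counted by flow cytometry over 10,000 events. Sensitized JTY2953 diluted 1∶200 from an overnight culture got a final 20 µg/ml and was fixed 6–7 h later; other runs dosed dividing JTY2953 (fixed at 6 h) or BY4741 (fixed at 4.33 h). G1 fraction means the Dean-Jett-Fox G1 peak area relative to the G1 and G2/M areas together.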

Row | Compound | fraction of cells in G1 phase
1 | Cc1ccccc1C(OCCN(C)C)c1ccccc1 (centres undefined) [Orphenadrine citrate] (43.3369 µM) | 0.522
2 | COc1ccc2cc(CCC(C)=O)ccc2c1 [Nabumetone] (87.6065 µM) | 0.535
3 | CO[C@H](C(=O)[C@@H](O)[C@@H](C)O)[C@@H]1Cc2cc3cc(O[C@H]4C[C@@H](O[C@H]5C[C@@H](O)[C@H](O)[C@@H](C)O5)[C@H](O)[C@@H](C)O4)c(C)c(O)c3c(O)c2C(=O)[C@H]1O[C@H]1C[C@@H](O[C@H]2C[C@@H](O[C@H]3C[C@](C)(O)[C@H](O)[C@@H](C)O3)[C@@H](O)[C@@H](C)O2)[C@H](O)[C@@H](C)O1 [Plicamycin] (18.4303 µM) | 0.513
4 | COC(=O)N[C@H](C(=O)N[C@@H](Cc1ccccc1)[C@@H](O)CN(Cc1ccc(-c2ccccn2)cc1)NC(=O)[C@@H](NC(=O)OC)C(C)(C)C)C(C)(C)C [Atazanavir] (28.3739 µM) | 0.525
5 | C#C[C@]1(O)CC[C@H]2[C@@H]3CCC4=CC(=O)CC[C@@H]4[C@H]3CC[C@@]21C [Norethindrone] (67.0176 µM) | 0.552
6 | CCCc1nc(C)c2c(=O)nc(-c3cc(S(=O)(=O)N4CCN(CC)CC4)ccc3OCC)[nH]n12 [Vardenafil] (40.9322 µM) | 0.511
7 | CCCCNc1cc(C(=O)O)cc(S(N)(=O)=O)c1Oc1ccccc1 [Bumetanide] (54.8812 µM) | 0.566
8 | C[C@]12CC[C@@H]3c4ccc(O)cc4CC[C@H]3[C@@H]1CCC2=O [Estrone] (73.9714 µM) | 0.508
9 | CN1C(C(=O)Nc2ccccn2)=C(O)c2sccc2S1(=O)=O [Tenoxicam] (59.2806 µM) | 0.469
10 | CC1=C(/C=C/C(C)=C/C=C/C(C)=C/C=C/C=C(C)/C=C/C=C(C)/C=C/C2=C(C)C(=O)CCC2(C)C)C(C)(C)CCC1=O [Canthaxanthin] (35.4071 µM) | 0.527
11 | CN(C)c1nc(N(C)C)nc(N(C)C)n1 [Altretamine] (95.1095 µM) | 0.49
12 | CC(C)(CO)[C@@H](O)C(=O)NCCC(=O)O [Pantothenic acid] (91.2244 µM) | 0.484
13 | Nc1cc(-c2ccncc2)c[nH]c1=O [Amrinone] (106.838 µM) | 0.474
14 | Nc1nc2c(ncn2COC(CO)CO)c(=O)[nH]1 [Ganciclovir] (78.3591 µM) | 0.451
15 | CN(Cc1ccc(C(C)(C)C)cc1)Cc1cccc2ccccc12 [Butenafine] (62.9964 µM) | 0.405
16 | C#Cc1cccc(Nc2ncnc3cc(OCCOC)c(OCCOC)cc23)c1 [Erlotinib] (50.8329 µM) | 0.527
17 | CC(=O)[C@@]1(O)CC[C@H]2[C@@H]3CCC4=CC(=O)CC[C@]4(C)[C@H]3CC[C@@]21C [17- hydroxyprogesterone] (60.5196 µM) | 0.515
18 | CCOc1ccccc1OCCN[C@H](C)Cc1ccc(OC)c(S(N)(=O)=O)c1 [Tamsulosin HCl] (48.9571 µM) | 0.507
19 | N#Cc1ccc(C(c2ccc(C#N)cc2)n2cncn2)cc1 [Letrozole] (70.099 µM) | 0.519
20 | CCN1CCN(C(=O)N[C@@H](C(=O)N[C@@H]2C(=O)N3[C@@H]2SC(C)(C)[C@@H]3C(=O)O)c2ccccc2)C(=O)C1=O [Piperacillin] (38.6425 µM) | 0.462
21 | CC[C@]1(O)C[C@@H]2CN(CCc3c([nH]c4ccccc34)[C@@](C(=O)OC)(c3cc4c(cc3OC)N(C)[C@H]3[C@@](O)(C(N)=O)[C@H](O)[C@]5(CC)C=CCN6CC[C@]43[C@@H]65)C2)C1 [Vindesine] (26.5271 µM) | 0.478
22 | CCCCC[C@H](O)/C=C/[C@H]1[C@H](O)CC(=O)[C@@H]1CCCCCCC(=O)O [Alprostadil] (56.4189 µM) | 0.447

Row | Compound | fraction of cells in G1 phase
23 | CCCCC(C)(O)C/C=C/[C@H]1[C@H](O)CC(=O)[C@@H]1CCCCCCC(=O)OC (mixture of isomers) [Misoprostol] (52.2814 µM) | 0.499
24 | CCC(=O)O[C@]1(C(=O)CCl)[C@@H](C)C[C@H]2[C@@H]3CCC4=CC(=O)C=C[C@]4(C)[C@@]3(F)[C@@H](O)C[C@@]21C [Clobetasol propionate] (42.8282 µM) | 0.526
25 | CN(C)C(=O)C(CCN1CCC(O)(c2ccc(Cl)cc2)CC1)(c1ccccc1)c1ccccc1 [Loperamide] (38.9864 µM) | 0.512
26 | O=C(NCCO[N+](=O)[O-])c1cccnc1 [Nicorandil] (94.7066 µM) | 0.516
27 | CC[C@@H]1C(=O)OC[C@@H]1Cc1cncn1C [Pilocarpine HCl] (96.0327 µM) | 0.526
28 | CN1C2CCCC1CC(NC(=O)c1nn(C)c3ccccc13)C2 (centres undefined) [Granisetron] (64.0168 µM) | 0.486
29 | CCCOc1ccc2[nH]c(NC(=O)OC)nc2c1 [Oxibendazole] (80.2338 µM) | 0.481
30 | NC[C@H]1O[C@H](O[C@H]2[C@H](O)[C@@H](O[C@H]3O[C@H](CO)[C@@H](O)[C@H](N)[C@H]3O)[C@H](N)C[C@@H]2N)[C@H](N)C[C@@H]1O [Tobramycin (free base)] (42.7786 µM) | 0.469
31 | CC(C)NCC(O)COc1ccc(CC(N)=O)cc1 (centres undefined) [Atenolol] (75.0911 µM) | 0.454
32 | CC[C@@]1(O)C(=O)OCc2c1cc1n(c2=O)Cc2cc3cc(O)ccc3nc2-1 [10-hydroxycamptothecin] (54.8906 µM) | 0.499
33 | NC(=O)N1c2ccccc2C=Cc2ccccc21 [Carbamazepine] (84.6469 µM) | 0.483
34 | O=c1[nH]cnc2c1ncn2[C@H]1CC[C@@H](CO)O1 [Didanosine] (84.6625 µM) | 0.514
35 | CCC(=O)O[C@@H](O[P@](=O)(CCCCc1ccccc1)CC(=O)N1C[C@H](C2CCCCC2)C[C@H]1C(=O)O)C(C)C [Fosinopril] (35.4813 µM) | 0.501
36 | Nc1c2c(nc3ccccc13)CCCC2O (centres undefined) [Hydroxytacrine maleate] (93.3405 µM) | 0.513
37 | CCCCn1c(=O)c2c(ncn2CC(C)=O)n(CCCC)c1=O [Denbufylline] (62.423 µM) | 0.517
38 | Cc1ccc(-c2ncc(Cl)cc2-c2ccc(S(C)(=O)=O)cc2)cn1 [Etoricoxib] (55.7337 µM) | 0.511
39 | CC(C[N+](C)(C)C)OC(N)=O (stereo not drawn) [Carbamyl-beta-methylcholine Cl] (124.05 µM) | 0.5
40 | O=C(O)c1ccccc1Nc1cccc(C(F)(F)F)c1 [Flufenamic acid] (71.1145 µM) | 0.582
41 | C=C1/C(=C\C=C2/CCC[C@]3(C)[C@@H]([C@H](C)CCCC(C)(C)O)CC[C@@H]23)C[C@@H](O)C[C@@H]1O [Calcitriol] (48.0019 µM) | 0.565
42 | C=C1CC[C@H](O)C/C1=C/C=C1\CCC[C@]2(C)[C@@H]([C@H](C)CCCC(C)(C)O)CC[C@@H]12 [Calcifediol] (49.9188 µM) | 0.545
43 | C[C@H]1COc2c(N3CCN(C)CC3)c(F)cc3c(=O)c(C(=O)O)cn1c23 [Levofloxacin HCl] (55.344 µM) | 0.471
44 | Cc1ccc(NC(=O)c2ccc(CN3CCN(C)CC3)cc2)cc1Nc1nccc(-c2cccnc2)n1 [Imatinib] (40.5173 µM) | 0.52
